Laboratory results published in PubChem BioAssay AID1434 (Sanford-Burnham Center for Chemical Genomics, 2008).
About 1,600 (0.73%) of roughly 220,000 compounds were called active.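 How the source made its calls: active means mean inhibition across duplicate retests at 20 µM reaching about 50% (limit read from the data); inactive means the rest, inconclusive results apart.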 This excerpt belongs to a sample that is enriched for actives.

Target: Runt-related transcription factor 1 (Homo sapiens) + Core-binding factor subunit beta (Homo sapiens) (UniProt Q01196+Q13951)
Sequence (Q01196 whole entry, looked up): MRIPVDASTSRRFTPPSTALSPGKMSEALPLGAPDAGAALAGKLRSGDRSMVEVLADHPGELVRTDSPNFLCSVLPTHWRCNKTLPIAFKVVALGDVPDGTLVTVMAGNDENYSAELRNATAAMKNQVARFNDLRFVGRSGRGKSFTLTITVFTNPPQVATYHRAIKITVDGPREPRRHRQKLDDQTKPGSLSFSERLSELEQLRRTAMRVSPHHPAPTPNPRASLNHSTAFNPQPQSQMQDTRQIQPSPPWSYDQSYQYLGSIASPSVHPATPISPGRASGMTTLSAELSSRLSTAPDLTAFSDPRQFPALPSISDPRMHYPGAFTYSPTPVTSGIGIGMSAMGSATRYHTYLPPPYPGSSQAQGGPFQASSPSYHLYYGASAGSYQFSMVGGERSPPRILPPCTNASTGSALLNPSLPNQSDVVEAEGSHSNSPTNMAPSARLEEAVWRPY
Sequence (Q13951 whole entry, looked up): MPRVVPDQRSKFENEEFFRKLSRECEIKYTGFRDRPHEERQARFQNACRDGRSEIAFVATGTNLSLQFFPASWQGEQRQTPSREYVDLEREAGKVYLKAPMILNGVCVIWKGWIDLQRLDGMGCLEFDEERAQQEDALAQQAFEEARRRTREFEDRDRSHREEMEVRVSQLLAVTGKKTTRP
Assay: inhibitors of RUNX1 Runt–CBFb-SMMHC binding, primary screen, biochemical, FRET, Cerulean-Runt, Venus-CBFb-SMMHC, uHTS (AID 1434);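 further: 0% = DMSO wells and 100% = wells with excess untagged CBFb-SMMHC; inhibitors lower the FRET ratio by blocking Runt binding to CBFb-SMMHC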
Details: Cerulean-Runt/Venus-CBFb-SMMHC FRET ratio 530/480, 1 h, at 20 µM, stronger effect = higher value

Row | Structure (SMILES) | inhibition | inhibition (retest duplicate average) [%]
1 | N#Cc1c(N)n(CCOC(=O)c2ccc(Cl)cc2)c2nc3ccccc3nc12 | 116% (active) | 152
2 | CN1CCNC(=O)C1CC(=O)NCCC1=CCCCC1 (configuration not stated) | -1.1% (inactive) | 
3 | Cn1nnc(NC(=S)NC(=O)c2ccccc2)n1 | -0.2% (inactive) | 
4 | CC(C)Cn1c(N)c(C(=O)NCc2cccs2)c2nc3ccccc3nc21 | 72.8% (active) | 89.8
5 | COc1ccc2c(CN3CCN(S(=O)(=O)c4cccs4)CC3)cc(=O)oc2c1 | 12.6% (inactive) | 
6 | Cc1nc2c(c(=O)n1Cc1ccco1)c1nc3ccccc3nc1n2Cc1ccccc1 | 51.6% (active) | 50.7
7 | COc1ccc(C(C(=O)NC2CCCCC2)N(C(=O)CCl)c2ccccc2Cl)cc1 (configuration not stated) | -1.2% (inactive) | 
8 | Nc1nc(CC(=O)CSc2ccc(Cl)cc2)nc(Nc2ccc(F)cc2)n1 | -7.5% (inactive) | 
9 | O=C1CC2(CC(c3ccc(Cl)cc3)=NO2)C(=O)N1c1ccccc1 (configuration not stated) | 2.6% (inactive) | 
10 | C=CCn1c(COc2ccccc2)nnc1SCC(=O)NCC(=O)OCC | 0.8% (inactive) | 
11 | O=c1cc(CN2CCN(S(=O)(=O)/C=C/c3ccccc3)CC2)c2ccc(O)cc2o1 | 130% (active) | 146
12 | COc1ccc(C2=NN(c3ccccc3)C(c3cccs3)C2)cc1 (configuration not stated) | 6% (inactive) | 
13 | Cc1ccc2nc(COc3ccc(N(C)S(=O)(=O)c4ccccc4)cc3)cc(=O)n2c1 | 7.6% (inactive) | 
14 | COc1ccc(CCNC(=O)c2ccco2)cc1 | -1.4% (inactive) | 
15 | Cc1ccc(Cl)cc1NC(=O)c1ccccn1 | -0.3% (inactive) | 
16 | CC(Sc1nc2ccccc2c(=O)n1Cc1ccco1)C(=O)c1ccccc1 (configuration not stated) | 2.5% (inactive) | 
17 | CCN(CC)CCn1c(/N=C/c2cc(Br)ccc2O)nc2ccccc21 | -10.6% (inactive) | 
18 | COc1ccc(-c2cc(-c3ccc(N)cc3)nc(N)c2C#N)cc1OC | 52.8% (inactive) | 46.8
19 | COCCn1c(=O)[nH]c2cc(C(=O)NCc3cccnc3)ccc2c1=O | -3.4% (inactive) | 
20 | CCOC(=O)Cc1csc(NC(=O)COc2ccc3c(C)cc(=O)oc3c2)n1 | -11.5% (inactive) | 
21 | Cc1ccnc(Nc2nc3ccccc3s2)n1 | -5.4% (inactive) | 
22 | CCN(CC)C(=O)c1sc2nc(-c3ccccc3)ccc2c1N | 15.5% (inactive) | 
23 | COc1ccc(CCN(C)CCN2C(=O)c3ccccc3C2=O)cc1OC | 6.2% (inactive) | 
24 | Cc1ccccc1Cn1c(=O)[nH]c2ccccc21 | -2% (inactive) | 

Row | Structure (SMILES) | inhibition | inhibition (retest duplicate average) [%]
25 | COc1ccc(S(=O)(=O)Nc2ccc3oc(C)c(C(C)=O)c3c2)cc1 | -0.7% (inactive) | 
26 | C/C(N)=C(/C#N)C(=O)COC(=O)C1CCN(C(=O)c2ccc(Cl)cc2)CC1 | 0.8% (inactive) | 
27 | O=C(COc1cccc(F)c1)Oc1ccc(C(=O)c2ccccc2)cc1 | 0.2% (inactive) | 
28 | CC(C)N(C)C(=O)CCc1nnc(CCc2c[nH]c3ccccc23)o1 | -1.1% (inactive) | 
29 | CNc1[nH]ncc1[N+](=O)[O-] | 7.1% (inactive) | 
30 | CSc1c(SCc2ccccc2)cnn(Cc2ccccc2)c1=O | 59% (active) | 54.5
31 | COc1ccc(CCNC2=C(Cl)C(=O)N(Cc3ccccc3)C2=O)cc1OC | 92.2% (active) | 70.6
32 | CCC(C)(C)n1nnnc1C(c1cccs1)N1CCN(c2nc3ccccc3s2)CC1 (configuration not stated) | -1% (inactive) | 
33 | COC(=O)Cc1c(C)c2ccc(OCC(=O)NCc3ccc4c(c3)OCO4)cc2oc1=O | -5.4% (inactive) | 
34 | COc1cc(C(=O)N2C(=O)c3cccc(N)c3C2=O)cc(OC)c1OC | 87.1% (active) | 51.3
35 | CN(C(=O)CSc1nnc(-c2c[nH]c3ccccc23)o1)C1CCS(=O)(=O)C1 (configuration not stated) | 2.4% (inactive) | 
36 | O=C(CSc1nc2ccccc2o1)N/N=C/c1ccccc1C(=O)O | 0.7% (inactive) | 
37 | COCCCn1c(CCC(=O)O)ccc1-c1ccc(F)cc1 | 26.6% (inactive) | 
38 | Cc1cc(=O)oc2c(C(=O)c3ccccc3)c(OCC(N)=O)ccc12 | -4.4% (inactive) | 
39 | Cc1ccccc1NC(=S)Nc1cccc([N+](=O)[O-])c1 | 5.7% (inactive) | 
40 | CCCn1c(=NC(C)=O)c(C(=O)OCC)cc2c(=O)n3ccccc3nc21 | 58.9% (active) | 115
41 | COc1ccc(-n2cnc3cc(C(=O)NC4CCCC4)ccc32)cc1 | 0.8% (inactive) | 
42 | O=c1oc2cc(O)ccc2cc1-c1ccc(F)cc1 | 61.6% (active) | 71.5
43 | CCCN1CC=C2C(C#N)=C(N)C(C#N)(C#N)C(c3cc(OC)ccc3OC)C2C1 (configuration not stated) | 88.4% (active) | 77.5
44 | O=c1c2ccccc2c(-c2ccccc2)nn1Cc1ccccc1 | 1.4% (inactive) | 
45 | Cc1ccc(C(=O)O)cc1NC(=O)c1ccc(Cn2nc(C)c(Cl)c2C)o1 | -2.9% (inactive) | 
46 | CCC(C)NC(=O)c1c(N)n(/N=C/c2cccs2)c2nc3ccccc3nc12 (configuration not stated) | -0.5% (inactive) | 
47 | Cc1ccc2nc(NCCCNC(=O)c3cnccn3)c(C#N)cc2c1 | 32% (inactive) | 
48 | COc1ccccc1-c1c(C#N)c(N)nc2c1CCC2 | 61.7% (active) | 60.2

Row | Structure (SMILES) | inhibition | inhibition (retest duplicate average) [%]
49 | O=C(C1CCCO1)N1CCN(C(=S)NC2CC2)CC1 (configuration not stated) | -0.8% (inactive) | 
50 | CCC1=C(C(=O)OC)C(c2cc(OC)ccc2OC)C(C#N)=C(N)O1 (configuration not stated) | -8.1% (inactive) | 
51 | Cc1c(CCC(=O)O)c(=O)oc2cc3occ(-c4ccccc4)c3cc12 | -3.4% (inactive) | 
52 | CCc1cccc2c(=O)c(C(=O)NCCCOC)c[nH]c12 | 1% (inactive) | 
53 | CC(=O)c1cc(C#N)c(SCC(=O)Nc2nccs2)nc1C | -3.8% (inactive) | 
54 | COc1cccc(/C=C/c2ccc3ccccc3n2)c1OC(C)=O | -3.2% (inactive) | 
55 | CCN(CC)c1ccc2oc(=O)c(C)nc2c1 | -81.6% (inactive) | 
56 | CCN(CC)c1ccc2cc(C(=O)O)c(=O)oc2c1 | 77.6% (active) | 71.5
57 | c1ccc(-n2nnnc2-c2cccnc2)cc1 | -4.7% (inactive) | 
58 | Cc1nc(C(=O)Nc2ccc(Cl)cc2)sc1C1(C)CC(c2ccccc2)=NO1 (configuration not stated) | -2.6% (inactive) | 
59 | CC(C)(C)c1ccc(C(=O)NCCn2c(N)c(C#N)c3nc4ccccc4nc32)cc1 | 114% (active) | 128
60 | CCn1c(NC(=O)c2ccccc2)c(-c2cccs2)c(=O)c2ccccc21 | 2.4% (inactive) | 
61 | COc1cc(CNc2ncn[nH]2)ccc1OCc1ccccc1C | -0.6% (inactive) | 
62 | c1ccc(-n2cccc2)c(N2CCCCC2)c1 | -0.7% (inactive) | 
63 | O=c1[nH]c(CN2CCN(S(=O)(=O)c3ccc4c(c3)OCCO4)CC2)nc2sc3c(c12)CCCC3 | -6.3% (inactive) | 
64 | COc1ccc2oc(=O)c(C(=O)N3CCCC3)cc2c1 | 3.9% (inactive) | 
65 | COc1ccc(C2/C=C\CN(S(=O)(=O)c3cccs3)CC(=O)N2Cc2ccc(F)cc2)cc1 (configuration not stated) | 2.2% (inactive) | 
66 | C/C(CC1CC(C)(C)OC1=O)=N/Nc1nc(-c2ccccc2)cs1 (configuration not stated) | -0.6% (inactive) | 
67 | CC(OC(=O)c1ccc(NS(=O)(=O)c2ccc3[nH]c(=O)[nH]c3c2)cc1)C(=O)Nc1cccc(Cl)c1Cl (configuration not stated) | -5.6% (inactive) | 
68 | COc1ccc(CCNC(=O)Cn2c(=O)n(CC3CCCO3)c(=O)c3ccccc32)cc1OC (configuration not stated) | -0.7% (inactive) | 
69 | O=C(CN1CCN(S(=O)(=O)/C=C/c2ccccc2)CC1)Nc1ccc(N2CCOCC2)cc1 | 1.4% (inactive) | 
70 | OC(COCC1COc2ccccc2O1)CN1CCN(c2ccc(F)cc2)CC1 (configuration not stated) | 0.5% (inactive) | 
71 | O=c1[nH]c2ccccc2n2c(-c3ccccc3)nnc12 | 67.5% (active) | 61.3
72 | c1ccc(-c2cc3c(NCC4COc5ccccc5O4)ncnc3s2)cc1 (configuration not stated) | 8.3% (inactive) | 

Row | Structure (SMILES) | inhibition | inhibition (retest duplicate average) [%]
73 | CSc1nnc(-c2ccncc2)n1CCCN1CCCC1=O | 5.9% (inactive) | 
74 | COCC(C)OC(=O)c1c(N)n(CCCN2CCOCC2)c2nc3ccccc3nc12 (configuration not stated) | 109% (active) | 129
75 | CCOc1ccc(C(=O)NCCCN2CCCC2=O)cc1 | -3.7% (inactive) | 
76 | COCCCNC(=S)NC(=O)c1ccc([N+](=O)[O-])cc1 | 4.6% (inactive) | 
77 | Cc1c(CCOC(=O)c2cc([N+](=O)[O-])ccc2Cl)sc[n+]1CCCCS(=O)(=O)[O-] | -0.3% (inactive) | 
78 | CC(C)(C)c1ccc(C(=O)NCC(=O)OCN2C(=O)c3ccccc3C2=O)cc1 | 4.7% (inactive) | 
79 | O=C(c1ccc(C(F)(F)F)cc1)C1CCCN(C(=O)c2csnn2)C1 (configuration not stated) | 5.6% (inactive) | 
80 | Cc1cc(C)c2nc(SCCC#N)nc(C)c2c1 | -2.1% (inactive) | 
81 | CS(=O)(=O)N(CC(O)Cn1c2ccccc2c2ccccc21)c1cccc2ccccc12 (configuration not stated) | 1.2% (inactive) | 
82 | Cc1ccc(-n2ncc3c(=O)n(-c4ccc(C)c(C)c4)c(-c4ccco4)nc32)cc1 | 1.4% (inactive) | 
83 | N#C/C(C(=S)Nc1ccccc1)=C1/NN=C(N2CCOCC2)N1c1ccccc1 | 25.1% (inactive) | 
84 | CCOC(=O)C1=C(N)N(c2ccc(C)cc2)C2=C(C(=O)CCC2)C1c1cccs1 (configuration not stated) | -7.1% (inactive) | 
85 | Cc1ccc(C(=O)NCC(=O)OCC(=O)Nc2cccc(S(=O)(=O)N3CCCC3)c2)cc1C | 0.1% (inactive) | 
86 | CCCc1cc(=O)[nH]c(SCc2cc(=O)oc3c(C)c(C)ccc23)n1 | 1.9% (inactive) | 
87 | CC(C)(C)c1ccc(/C=C2\Oc3c(ccc(O)c3CN3CCN(CCO)CC3)C2=O)cc1 | 90.1% (active) | 70.6
88 | Cc1cc(C)c2c3c(sc2n1)C(c1ccccc1)C(C#N)=C(N)O3 (configuration not stated) | 113% (active) | 141
89 | COc1ccccc1/C=C/C1=NC(=C\N(C)C)/C(=O)O1 | 89.1% (active) | 91.9
90 | Cc1ccc(-n2c(=O)c(C#N)cc3c(=O)n4ccccc4nc32)cc1C | 58.7% (active) | 72.9
91 | COc1ccc(-c2cc3ccc(OCc4nn[nH]n4)cc3oc2=O)cc1 | 16.9% (inactive) | 
92 | O=[N+]([O-])c1ccc2c(c1)C(N1CCOCC1)/C(=C/C1(O)CCCCC1)O2 (configuration not stated) | -4.2% (inactive) | 
93 | Cc1[nH]c2ccccc2c1/C=N/NC(=O)CNC(=O)c1ccc2c(c1)OCO2 | 1.7% (inactive) | 
94 | C=CCNC(=O)COC(=O)c1ccccc1C(=O)N(C)C1CCCCC1 | -5.7% (inactive) | 
95 | O=C(CCc1ccccc1)Nc1ccc(NC(=O)C2CCCCC2)nc1 | -1% (inactive) | 
96 | CSc1sc(C)cc1C1C(C#N)=C(N)N(c2cccnc2)C2=C1C(=O)CCC2 (configuration not stated) | 76.1% (active) | 73.7
